Laboratory results taken from the supplement of paper PMC10849652.
Targets with a hit are over-represented here; the source holds about 7,900 in all. About 0.6% of all pairs of compound and target were hits.

Compound: CC[C@H](C)[C@@H](C(=O)N[C@@H]([C@@H](C)O)C(=O)N[C@@H](CC(C)C)C(=O)[C@]1(CO1)C)NC(=O)[C@H]([C@@H](C)CC)N(C)C(=O)C [epoxomicin]
Assay: log2 fold change, soluble protein after heating vs DMSO (PISA); higher = thermal stabilisation; K562 cells, 10 uM, 30 min; active = over 0.2 and 3.5 SD of the protein, either way, in both replicates (recomputed)
How it was run: (§1)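 For each measurement, 10 μM compound was applied for 30 min to K562 cells at 2×10^6 cells/mL. Aliquots were heated for 3 min across 48°C-58°C, pooled, and extracted in PBS with 0.5% NP-40 at 4°C; the supernatant after 21,000xg for 90 min was soluble protein. This was quantified by TMTpro 16plex LC-MS/MS with channel sums equalised, and thermal stability was reported relative to control samples from duplicates, on a log2 fold-change scale.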

UniProt Q9BPY3, sequence (Q9BPY3 whole entry, looked up): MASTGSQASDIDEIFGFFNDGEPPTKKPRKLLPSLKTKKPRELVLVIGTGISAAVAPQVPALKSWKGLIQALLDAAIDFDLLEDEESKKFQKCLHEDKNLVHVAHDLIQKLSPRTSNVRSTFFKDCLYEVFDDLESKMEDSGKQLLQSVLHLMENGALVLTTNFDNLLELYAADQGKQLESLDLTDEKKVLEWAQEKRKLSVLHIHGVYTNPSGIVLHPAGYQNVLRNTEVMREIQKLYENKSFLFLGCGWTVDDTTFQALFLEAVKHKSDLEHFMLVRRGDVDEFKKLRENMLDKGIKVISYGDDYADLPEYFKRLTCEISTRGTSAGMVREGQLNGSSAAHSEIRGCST
UniProt P32519, sequence (P32519 whole entry, looked up): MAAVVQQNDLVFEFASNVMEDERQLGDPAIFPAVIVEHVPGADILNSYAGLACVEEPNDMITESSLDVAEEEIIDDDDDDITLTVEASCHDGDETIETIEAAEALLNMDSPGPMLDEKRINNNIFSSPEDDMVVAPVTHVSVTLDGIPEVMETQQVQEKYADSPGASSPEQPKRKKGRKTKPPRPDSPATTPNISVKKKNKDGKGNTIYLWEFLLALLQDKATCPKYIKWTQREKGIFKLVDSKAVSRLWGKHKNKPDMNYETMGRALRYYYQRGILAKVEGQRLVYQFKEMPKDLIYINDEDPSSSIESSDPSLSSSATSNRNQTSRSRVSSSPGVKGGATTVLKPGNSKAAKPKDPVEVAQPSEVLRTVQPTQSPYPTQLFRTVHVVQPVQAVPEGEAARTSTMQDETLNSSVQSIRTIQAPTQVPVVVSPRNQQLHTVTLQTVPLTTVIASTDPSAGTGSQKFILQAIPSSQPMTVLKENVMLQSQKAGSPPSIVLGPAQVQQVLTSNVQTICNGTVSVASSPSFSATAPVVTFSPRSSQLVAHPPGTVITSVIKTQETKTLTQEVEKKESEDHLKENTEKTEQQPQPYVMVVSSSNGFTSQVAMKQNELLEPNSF
UniProt P09622, sequence (P09622 whole entry, looked up): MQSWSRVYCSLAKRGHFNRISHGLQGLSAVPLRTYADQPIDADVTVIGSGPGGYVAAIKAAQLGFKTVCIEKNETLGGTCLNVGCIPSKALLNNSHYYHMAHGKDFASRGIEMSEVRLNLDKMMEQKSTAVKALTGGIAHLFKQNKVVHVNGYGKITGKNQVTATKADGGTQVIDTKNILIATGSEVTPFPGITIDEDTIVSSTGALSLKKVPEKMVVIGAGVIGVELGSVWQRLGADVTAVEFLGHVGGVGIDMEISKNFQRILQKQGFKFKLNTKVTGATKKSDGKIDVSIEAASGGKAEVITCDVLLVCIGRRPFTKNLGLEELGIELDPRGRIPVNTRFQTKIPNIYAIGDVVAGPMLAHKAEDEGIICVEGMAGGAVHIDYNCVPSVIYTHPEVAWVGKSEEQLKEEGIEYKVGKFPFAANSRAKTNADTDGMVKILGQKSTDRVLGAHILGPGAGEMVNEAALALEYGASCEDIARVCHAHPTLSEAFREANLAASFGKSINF
UniProt O60573, sequence (O60573 whole entry, looked up): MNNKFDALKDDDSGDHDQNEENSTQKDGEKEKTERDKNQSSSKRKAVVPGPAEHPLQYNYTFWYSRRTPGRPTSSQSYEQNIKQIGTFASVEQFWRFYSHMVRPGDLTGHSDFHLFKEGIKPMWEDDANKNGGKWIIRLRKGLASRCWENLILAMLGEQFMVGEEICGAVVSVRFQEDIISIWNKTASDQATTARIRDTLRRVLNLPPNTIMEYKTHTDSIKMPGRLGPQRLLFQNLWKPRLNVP
UniProt O75911, sequence (O75911 whole entry, looked up): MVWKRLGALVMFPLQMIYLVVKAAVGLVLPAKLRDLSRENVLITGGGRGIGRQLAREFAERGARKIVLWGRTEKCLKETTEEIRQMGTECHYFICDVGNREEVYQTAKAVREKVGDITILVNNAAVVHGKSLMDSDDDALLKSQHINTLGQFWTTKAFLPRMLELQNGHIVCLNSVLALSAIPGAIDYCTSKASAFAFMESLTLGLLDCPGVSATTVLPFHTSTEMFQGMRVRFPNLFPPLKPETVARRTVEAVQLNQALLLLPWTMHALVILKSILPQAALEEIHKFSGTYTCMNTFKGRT
UniProt Q9H410, sequence (Q9H410 whole entry, looked up): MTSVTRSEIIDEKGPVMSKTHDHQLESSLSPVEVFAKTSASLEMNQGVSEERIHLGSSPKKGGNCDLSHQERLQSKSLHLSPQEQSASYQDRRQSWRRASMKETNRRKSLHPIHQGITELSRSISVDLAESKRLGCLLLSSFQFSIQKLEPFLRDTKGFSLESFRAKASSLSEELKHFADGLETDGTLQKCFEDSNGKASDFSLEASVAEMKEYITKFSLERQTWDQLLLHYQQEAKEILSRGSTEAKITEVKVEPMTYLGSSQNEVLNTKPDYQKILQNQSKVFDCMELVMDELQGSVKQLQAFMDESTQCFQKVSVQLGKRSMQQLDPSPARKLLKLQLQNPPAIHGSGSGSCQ
UniProt O43237, sequence (O43237 whole entry, looked up): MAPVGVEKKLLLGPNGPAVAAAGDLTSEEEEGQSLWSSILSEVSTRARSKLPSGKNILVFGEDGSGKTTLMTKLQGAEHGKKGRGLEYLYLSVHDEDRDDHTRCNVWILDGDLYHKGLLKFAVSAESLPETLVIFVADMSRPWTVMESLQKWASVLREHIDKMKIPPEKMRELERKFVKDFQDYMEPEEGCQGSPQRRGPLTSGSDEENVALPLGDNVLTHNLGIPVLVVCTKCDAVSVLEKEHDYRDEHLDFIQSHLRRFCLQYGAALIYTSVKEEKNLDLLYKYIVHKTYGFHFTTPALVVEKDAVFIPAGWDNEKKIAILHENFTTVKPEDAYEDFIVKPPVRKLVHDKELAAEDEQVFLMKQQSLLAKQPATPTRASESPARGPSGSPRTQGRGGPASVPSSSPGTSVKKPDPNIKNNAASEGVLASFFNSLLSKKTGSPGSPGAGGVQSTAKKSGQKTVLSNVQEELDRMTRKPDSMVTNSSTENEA
UniProt Q9H777, sequence (Q9H777 whole entry, looked up): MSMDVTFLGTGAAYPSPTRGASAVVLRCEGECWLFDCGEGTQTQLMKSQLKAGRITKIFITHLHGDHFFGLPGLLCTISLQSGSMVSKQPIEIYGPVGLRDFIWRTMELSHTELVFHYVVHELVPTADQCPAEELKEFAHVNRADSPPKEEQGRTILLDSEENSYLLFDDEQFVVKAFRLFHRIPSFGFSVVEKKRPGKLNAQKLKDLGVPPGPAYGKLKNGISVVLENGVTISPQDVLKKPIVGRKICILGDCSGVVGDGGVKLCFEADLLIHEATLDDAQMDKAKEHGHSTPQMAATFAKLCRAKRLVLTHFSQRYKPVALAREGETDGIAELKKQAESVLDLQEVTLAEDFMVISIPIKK
UniProt Q16531, sequence (Q16531 whole entry, looked up): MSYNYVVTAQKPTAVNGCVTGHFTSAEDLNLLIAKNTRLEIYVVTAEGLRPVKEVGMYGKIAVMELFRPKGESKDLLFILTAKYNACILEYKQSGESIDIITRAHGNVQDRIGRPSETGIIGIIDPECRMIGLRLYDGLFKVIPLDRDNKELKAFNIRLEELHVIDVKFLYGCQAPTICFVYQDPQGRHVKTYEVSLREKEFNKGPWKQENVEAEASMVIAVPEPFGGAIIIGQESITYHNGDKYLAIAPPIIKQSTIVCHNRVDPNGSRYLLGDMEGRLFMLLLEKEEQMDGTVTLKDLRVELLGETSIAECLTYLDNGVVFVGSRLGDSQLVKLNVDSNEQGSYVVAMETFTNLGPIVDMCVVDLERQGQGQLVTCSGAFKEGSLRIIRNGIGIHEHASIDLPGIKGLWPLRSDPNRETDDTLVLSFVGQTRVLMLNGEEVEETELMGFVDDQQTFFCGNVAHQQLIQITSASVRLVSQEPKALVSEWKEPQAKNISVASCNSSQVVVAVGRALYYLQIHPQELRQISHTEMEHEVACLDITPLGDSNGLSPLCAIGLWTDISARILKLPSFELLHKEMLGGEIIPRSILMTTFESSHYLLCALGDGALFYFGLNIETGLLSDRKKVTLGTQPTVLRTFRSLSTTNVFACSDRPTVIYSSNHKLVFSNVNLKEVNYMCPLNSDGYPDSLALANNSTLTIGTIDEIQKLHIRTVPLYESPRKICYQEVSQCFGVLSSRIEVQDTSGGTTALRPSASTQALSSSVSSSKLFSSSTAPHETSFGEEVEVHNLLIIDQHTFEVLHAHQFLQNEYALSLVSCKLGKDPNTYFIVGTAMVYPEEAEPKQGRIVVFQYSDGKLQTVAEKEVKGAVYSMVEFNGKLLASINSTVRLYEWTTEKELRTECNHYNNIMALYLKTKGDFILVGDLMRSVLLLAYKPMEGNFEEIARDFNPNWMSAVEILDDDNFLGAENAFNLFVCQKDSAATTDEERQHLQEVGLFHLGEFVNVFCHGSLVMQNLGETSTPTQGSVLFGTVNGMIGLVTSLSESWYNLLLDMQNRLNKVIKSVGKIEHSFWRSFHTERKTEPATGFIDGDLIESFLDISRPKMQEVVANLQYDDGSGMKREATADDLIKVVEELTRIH
UniProt Q8N5C7, sequence (Q8N5C7 whole entry, looked up): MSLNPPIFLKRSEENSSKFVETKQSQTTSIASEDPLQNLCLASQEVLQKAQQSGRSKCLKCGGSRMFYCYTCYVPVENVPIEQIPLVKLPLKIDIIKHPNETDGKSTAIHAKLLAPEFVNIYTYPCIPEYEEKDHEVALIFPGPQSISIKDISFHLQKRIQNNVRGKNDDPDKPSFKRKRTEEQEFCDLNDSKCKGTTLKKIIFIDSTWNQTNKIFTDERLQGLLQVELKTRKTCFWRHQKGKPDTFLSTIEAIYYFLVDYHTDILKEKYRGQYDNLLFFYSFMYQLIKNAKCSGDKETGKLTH
UniProt Q6P3W2, sequence (Q6P3W2 whole entry, looked up): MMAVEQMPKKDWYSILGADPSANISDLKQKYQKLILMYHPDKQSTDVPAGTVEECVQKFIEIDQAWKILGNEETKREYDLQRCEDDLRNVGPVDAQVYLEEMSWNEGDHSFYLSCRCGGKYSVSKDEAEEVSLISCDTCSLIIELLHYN

log2 fold change, active:
CTNNB1 (UniProt P35222) 0.887

log2 fold change, inactive:
FAM207A (UniProt Q9NSI2) -0.024
FAM160B1 (UniProt Q5W0V3) 0
EDC3 (UniProt Q96F86) 0.003
DSN1 (UniProt Q9H410) -0.004
DNAJB1 (UniProt P25685) -0.041
EEF2K (UniProt O00418) 0.093
DNAJB12 (UniProt Q9NXW2) -0.003
DYNC1I2 isoform 2 (UniProt Q13409) -0.06
DDB1 (UniProt Q16531) -0.024
FAM3A (UniProt P98173) 0.029
EXOSC10 (UniProt Q01780) -0.098
ENTPD7 (UniProt Q9NQZ7) 0.032
EEF1A1 (UniProt P68104) 0.148
FAM118B (UniProt Q9BPY3) 0.036
CTSZ (UniProt Q9UBR2) 0.02
DOCK8 (UniProt Q8NF50) 0.119
DNAJC24 (UniProt Q6P3W2) 0.034
DHRS3 (UniProt O75911) -0.002
EIF2AK3 (UniProt Q9NZJ5) 0.033
ELAC1 (UniProt Q9H777) -0.002
FAM118A (UniProt Q9NWS6) 0.118
DTWD1 (UniProt Q8N5C7) -0.054
DNAH11 (UniProt Q96DT5) -0.157
FAM193B (UniProt Q96PV7) -0.033
DYNC1LI2 (UniProt O43237) -0.072
DENND10 (UniProt Q8TCE6) -0.041
DLD (UniProt P09622) -0.015
ELF1 (UniProt P32519) 0.117
DYRK1A isoform 2 (UniProt Q13627) 0.048
EIF4E2 (UniProt O60573) 0.018
CTSH (UniProt P09668) -0.022

Compound: CCn1c(C(=O)N(C2CC2)C2CC2)cc2c3c(ncn3C)c(Nc3cc(C)n(C)n3)nc21
Assay: as above
How it was run: as §1

log2 fold change, inactive:
FAM207A (UniProt Q9NSI2) 0.025
FAM160B1 (UniProt Q5W0V3) 0.027
EDC3 (UniProt Q96F86) -0.03
DSN1 (UniProt Q9H410) -0.107
DNAJB1 (UniProt P25685) -0.022
EEF2K (UniProt O00418) 0.102
CYB561A3 isoform 2 (UniProt Q8NBI2) -0.007
DNAJB12 (UniProt Q9NXW2) -0.096
DYNC1I2 isoform 2 (UniProt Q13409) 0.086
DDB1 (UniProt Q16531) 0.021
FAM3A (UniProt P98173) 0.085
EXOSC10 (UniProt Q01780) -0.098
ENTPD7 (UniProt Q9NQZ7) 0.032
EEF1A1 (UniProt P68104) 0.021
FAM118B (UniProt Q9BPY3) -0.008
CTSZ (UniProt Q9UBR2) 0.022
DOCK8 (UniProt Q8NF50) -0.208
DNAJC24 (UniProt Q6P3W2) 0.049
DHRS3 (UniProt O75911) 0.001
EIF2AK3 (UniProt Q9NZJ5) -0.295
ELAC1 (UniProt Q9H777) -0.073
EIF4G3 isoform 3 (UniProt O43432) 0.012
DTWD1 (UniProt Q8N5C7) 0.018
DOLPP1 (UniProt Q86YN1) -0.129
DNAH11 (UniProt Q96DT5) 0.063
DYNC1LI2 (UniProt O43237) -0.085
DAXX (UniProt Q9UER7) -0.111
DENND10 (UniProt Q8TCE6) -0.048
DLD (UniProt P09622) 0.049
CWF19L2 (UniProt Q2TBE0) -0.131
ELF1 (UniProt P32519) -0.161
DYRK1A isoform 2 (UniProt Q13627) -0.012
EIF4E2 (UniProt O60573) -0.053
FAM241A (UniProt Q8N8J7) 0.057
CTSH (UniProt P09668) 0.03
CYP24A1 (UniProt Q07973) -0.126
CTNNB1 (UniProt P35222) -0.027
